Data on 15 compounds can be found in ChEMBL document CHEMBL3433997, “St. Jude Leishmania screening dataset” (2016).

The assay has as its target Hexose transporter 1 (Plasmodium falciparum) (UniProt O97467). Briefly: ST_JUDE_LEISH: Cytotoxicity at 2uM final concentration against transgenic Leishmania Mexicana promastigotes LmPfHT that are glucose transport deficient and complemented with the Plasmodium falciparum hexose transporter. Activity is measured by DNA content using SYBR green in vitro. The format is functional.
As for `COc1ccc(NS(=O)(=O)c2ccc(C(=O)Nc3ccc(OC(F)(F)F)cc3)cc2)cc1N1CCN(CC2CC2)CC1`, the inhibition stood at 5.3%.
With `COc1ccc(CCNC(=O)c2cc(C)ccc2O)cc1-c1ccc(C(C)(C)C)cc1`, the inhibition was 2.89%.
For `Cc1ccc2c(c1)c(-c1ccccc1)c(-c1ccccc1)n2CC(O)CN1CCN(CC=Cc2ccccc2)CC1` (stereo not given), the inhibition was determined as 1.97%.
With `CCNC(=O)Nc1ccc(-c2cnc(N)c(-c3nc4ccc(OC)cc4[nH]3)c2)cc1`, the inhibition worked out at 4.42%.
Regarding `CN1CCC(NCc2cccc(-c3cnc(NCc4ccccc4)nc3)c2)CC1`, the inhibition is 2.79%.
As for `CN1CCN(c2cc(NC(=O)c3ccc(-c4ccc(C#N)cc4)cc3)ccc2Cl)CC1`, the inhibition was -0.14%.
Under `CCn1ncc2c(N3CCCC3=O)cc(C(=O)N[C@@H](Cc3ccccc3)[C@H](O)CNC(C)(C)c3cccc(OC)c3)cc21` stands -0.95%.
In the case of `Cc1cccc2nc(-c3ccc(-c4ccc(NC(=O)Nc5cccc(C#N)c5)cc4)s3)[nH]c12`, the inhibition was 6.92%.
`O=C1NC(c2ccc(N3CCCCCC3)cc2)Nc2ccccc21` (stereo not given): the inhibition came out at 4.82%.
`NC1CCN(Cc2cccc(-c3ccc(-c4nc5ccccc5[nH]4)s3)c2)C1` (stereo not given): the inhibition is 2.41%.
On to `CNC(=O)Cc1ccc(C(=O)Nc2cccc(-c3cccc(-c4nc5cccc(C)c5[nH]4)c3)c2)cc1`, for which the inhibition was -0.87%.
Regarding `CCc1c(C)nc(-n2nc(C)cc2NC(=O)CCc2ccccc2)[nH]c1=O`, the inhibition was determined as 2.79%.
`Cc1ccc(-n2nc(-c3ccccc3)c3cc(C(=O)NCCN)sc32)cc1`: the inhibition was -1.78%.
For the compound `COc1cc(Cc2cnc(N)nc2N)cc(OCCCCC#N)c1OC`, the inhibition is 1.74%.
In the case of `N#Cc1c(N)n(CCc2ccc(F)cc2)c2nc3ccccc3nc12`, the inhibition turned out to be 1.58%.
